# Laboratory results reported in PMC5540273 (PLoS ONE, 2017).
# Where two headings read alike, the source gives them in different places.
# What was measured:
# CSK = settings: concentration: 1 μM, replicates: in singlicate; n = 1
# CSNK1A1L = settings: concentration: 1 μM, replicates: in singlicate; n = 1
# CSNK1A1 = settings: concentration: 1 μM, replicates: in singlicate; n = 1
# CSNK1D = settings: concentration: 1 μM, replicates: in singlicate; n = 1
# CSNK1E = settings: concentration: 1 μM, replicates: in singlicate; n = 1
# CSNK1G1 = settings: concentration: 1 μM, replicates: in singlicate; n = 1
# CSNK1G2 = settings: concentration: 1 μM, replicates: in singlicate; n = 1
# CSNK1G3 = settings: concentration: 1 μM, replicates: in singlicate; n = 1
# CSNK2A1 = settings: n = 1
# CSNK2A2 = settings: n = 1
# CTK = system: T1, CTK; settings: concentration: 1 μM, replicates: in singlicate; n = 1
# T1 construct: gene MATK
# DAPK1 = settings: concentration: 1 μM, replicates: in singlicate; n = 1
# DAPK2 = settings: concentration: 1 μM, replicates: in singlicate; n = 1
# DAPK3 = settings: concentration: 1 μM, replicates: in singlicate; n = 1
# DCAMKL1 = system: T2, DCAMKL1; settings: concentration: 1 μM, replicates: in singlicate; n = 1
# T2 construct: gene DCLK1
# DCAMKL2 = system: T3, DCAMKL2; settings: concentration: 1 μM, replicates: in singlicate; n = 1
# T3 construct: gene DCLK2
# DCAMKL3 = system: T4, DCAMKL3; settings: concentration: 1 μM, replicates: in singlicate; n = 1
# T4 construct: gene DCLK3
# DDR2 = settings: concentration: 1 μM, replicates: in singlicate; n = 1
# DLK = system: T5, DLK; settings: concentration: 1 μM, replicates: in singlicate; n = 1
# T5 construct: gene MAP3K12
# DDR1 = settings: concentration: 1 μM, replicates: in singlicate; n = 1
# [1] = concentration: 1 μM, replicates: in singlicate
# 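Also: KINOMEscan kinase panel screen.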
smiles,measurement,setting,value
Cc1cnc(N)c(/C=C/c2cncc(C(=O)NCCc3ccc(Cl)cc3Cl)c2)c1.Cl [GSK190937],%Inh,CSK,0%
same,%Inh,CSNK1A1L,0%
same,%Inh,CSNK1A1,0%
same,%Inh,CSNK1D,34%
same,%Inh,CSNK1E,20%
same,%Inh,CSNK1G1,24%
same,%Inh,CSNK1G2,2%
same,%Inh,CSNK1G3,3%
same,%Inh,CSNK2A1; [1],0%
same,%Inh,CSNK2A2; [1],0%
same,%Inh,CTK,0%
same,%Inh,DAPK1,10%
same,%Inh,DAPK2,7%
same,%Inh,DAPK3,11%
same,%Inh,DCAMKL1,4%
same,%Inh,DCAMKL2,0%
same,%Inh,DCAMKL3,23%
same,%Inh,DDR2,79%
same,%Inh,DLK,25%
Cn1cnc2c(N)ncnc21 [SKF-97623],%Inh,CSK,0%
same,%Inh,CSNK1A1L,22%
same,%Inh,CSNK1A1,1%
same,%Inh,CSNK1D,0%
same,%Inh,CSNK1E,8%
same,%Inh,CSNK1G1,0%
same,%Inh,CSNK1G2,70%
same,%Inh,CSNK1G3,0%
same,%Inh,CSNK2A1; [1],0%
same,%Inh,CSNK2A2; [1],0%
same,%Inh,CTK,0%
same,%Inh,DAPK1,100%
same,%Inh,DAPK2,0%
same,%Inh,DAPK3,0%
same,%Inh,DCAMKL1,0%
same,%Inh,DCAMKL2,0%
same,%Inh,DCAMKL3,11%
same,%Inh,DDR1,0%
same,%Inh,DDR2,30%
same,%Inh,DLK,6%
CSc1ccc(-c2nc3n(c2-c2ccncc2)CCC3)cc1 [SKF-105561],%Inh,CSK,0%
same,%Inh,CSNK1A1L,5%
same,%Inh,CSNK1A1,5%
same,%Inh,CSNK1D,6%
same,%Inh,CSNK1E,7%
same,%Inh,CSNK1G1,0%
same,%Inh,CSNK1G2,0%
same,%Inh,CSNK1G3,1%
same,%Inh,CSNK2A1; [1],8%
same,%Inh,CSNK2A2; [1],0%
same,%Inh,CTK,21%
same,%Inh,DAPK1,29%
same,%Inh,DAPK2,0%
same,%Inh,DAPK3,0%
same,%Inh,DCAMKL1,3%
same,%Inh,DCAMKL2,0%
same,%Inh,DCAMKL3,21%
same,%Inh,DDR1,75%
same,%Inh,DDR2,60%
same,%Inh,DLK,0%
CC(=O)c1cccc(NC(=O)NC2CCN(c3ccnc(Nc4ccc(F)cc4)n3)C2)c1 (stereo not drawn) [GSK1379710],%Inh,CSK,5%
same,%Inh,CSNK1A1L,0%
same,%Inh,CSNK1A1,0%
same,%Inh,CSNK1D,27%
same,%Inh,CSNK1E,18%
same,%Inh,CSNK1G1,12%
same,%Inh,CSNK1G2,0%
same,%Inh,CSNK1G3,25%
same,%Inh,CSNK2A1; [1],16%
same,%Inh,CSNK2A2; [1],15%
same,%Inh,CTK,0%
same,%Inh,DAPK1,15%
same,%Inh,DAPK2,2%
same,%Inh,DAPK3,26%
same,%Inh,DCAMKL1,6%
same,%Inh,DCAMKL2,11%
same,%Inh,DCAMKL3,14%
same,%Inh,DDR1,20%
same,%Inh,DDR2,7%
same,%Inh,DLK,29%
CS(=O)(=O)Cc1ccc(Nc2nccc(-c3c(-c4cccc(NC(=O)C5CCCCC5)c4)nn4ncccc34)n2)cc1 [GSK350559],%Inh,CSK,10%
same,%Inh,CSNK1A1L,0%
same,%Inh,CSNK1A1,7%
same,%Inh,CSNK1D,0%
same,%Inh,CSNK1E,20%
same,%Inh,CSNK1G1,2%
same,%Inh,CSNK1G2,5%
same,%Inh,CSNK1G3,4%
same,%Inh,CSNK2A1; 1 µM,17%
same,%Inh,CSNK2A2; 1 µM,1%
same,%Inh,CTK,38%
same,%Inh,DAPK1,0%
same,%Inh,DAPK2,9%
same,%Inh,DAPK3,0%
same,%Inh,DCAMKL1,0%
same,%Inh,DCAMKL2,15%
same,%Inh,DCAMKL3,0%
same,%Inh,DDR1,96.6%
same,%Inh,DDR2,54%
same,%Inh,DLK,41%
CC(C)c1ccc(O)cc1Nc1ccnc2ccc(C(F)(F)F)cc12 [GW482059],%Inh,CSK,0%
same,%Inh,CSNK1A1L,11%
same,%Inh,CSNK1A1,0%
same,%Inh,CSNK1D,0%
same,%Inh,CSNK1E,0%
same,%Inh,CSNK1G1,0%
same,%Inh,CSNK1G2,0%
same,%Inh,CSNK1G3,9%
same,%Inh,CSNK2A1; [1],7%
same,%Inh,CSNK2A2; [1],0%
same,%Inh,CTK,8%
same,%Inh,DAPK1,5%
same,%Inh,DAPK2,0%
same,%Inh,DAPK3,0%
same,%Inh,DCAMKL1,0%
same,%Inh,DCAMKL2,0%
same,%Inh,DCAMKL3,0%
same,%Inh,DDR1,18%
same,%Inh,DDR2,0%
same,%Inh,DLK,17%
O=C(Nc1n[nH]c2nc(-c3cccs3)c(Br)cc12)C1CCCC1 [SB-743341],%Inh,CSK,9%
same,%Inh,CSNK1A1L,13%
same,%Inh,CSNK1A1,27%
same,%Inh,CSNK1D,0%
same,%Inh,CSNK1E,0%
same,%Inh,CSNK1G1,0%
same,%Inh,CSNK1G2,0%
same,%Inh,CSNK1G3,0%
same,%Inh,CSNK2A1; [1],10%
same,%Inh,CSNK2A2; [1],17%
same,%Inh,CTK,49%
same,%Inh,DAPK1,0%
same,%Inh,DAPK2,3%
same,%Inh,DAPK3,3%
same,%Inh,DCAMKL1,0%
same,%Inh,DCAMKL2,7%
same,%Inh,DCAMKL3,22%
same,%Inh,DDR1,27%
same,%Inh,DDR2,0%
same,%Inh,DLK,0%
COc1ccc(Nc2nccc(N3CCC(NC(=O)C(C)c4ccc(Cl)cc4)CC3)n2)cc1 (stereo not drawn) [GSK1379812],%Inh,CSK,0%
same,%Inh,CSNK1A1L,0%
same,%Inh,CSNK1A1,0%
same,%Inh,CSNK1D,18%
same,%Inh,CSNK1E,35%
same,%Inh,CSNK1G1,7%
same,%Inh,CSNK1G2,0%
same,%Inh,CSNK1G3,19%
same,%Inh,CSNK2A1; [1],0%
same,%Inh,CSNK2A2; [1],21%
same,%Inh,CTK,0%
same,%Inh,DAPK1,3%
same,%Inh,DAPK2,20%
same,%Inh,DAPK3,10%
same,%Inh,DCAMKL1,6%
same,%Inh,DCAMKL2,0%
same,%Inh,DCAMKL3,0%
same,%Inh,DDR1,0%
same,%Inh,DDR2,4%
same,%Inh,DLK,0%
